H9c2 protect = myocardial damage modulation in H9c2 cells | protection from H2O2 cell death, % at 20 µM | H9c2 cardiomyocytes, H2O2 injury protection, ATPLite, 2 h | actives 0.63% (n = 360,000);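 active = compounds giving at least 50% protection of heart cells from peroxide-induced death in the single-dose screen, raw or plate-pattern-corrected value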;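 also: 0% = DMSO wells with peroxide and 100% = DMSO wells without peroxide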
AHR act = activates the human aryl hydrocarbon receptor. AID 2796. actives 2.5% (n = 320,000). AHR-responsive luciferase reporter cells, luminescence. activation, % at 5 µM. P35869; in the data active = activation above about 47%;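 also: 0% = vehicle wells and 100% = reference agonist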
Target sequence (P35869 whole entry, looked up): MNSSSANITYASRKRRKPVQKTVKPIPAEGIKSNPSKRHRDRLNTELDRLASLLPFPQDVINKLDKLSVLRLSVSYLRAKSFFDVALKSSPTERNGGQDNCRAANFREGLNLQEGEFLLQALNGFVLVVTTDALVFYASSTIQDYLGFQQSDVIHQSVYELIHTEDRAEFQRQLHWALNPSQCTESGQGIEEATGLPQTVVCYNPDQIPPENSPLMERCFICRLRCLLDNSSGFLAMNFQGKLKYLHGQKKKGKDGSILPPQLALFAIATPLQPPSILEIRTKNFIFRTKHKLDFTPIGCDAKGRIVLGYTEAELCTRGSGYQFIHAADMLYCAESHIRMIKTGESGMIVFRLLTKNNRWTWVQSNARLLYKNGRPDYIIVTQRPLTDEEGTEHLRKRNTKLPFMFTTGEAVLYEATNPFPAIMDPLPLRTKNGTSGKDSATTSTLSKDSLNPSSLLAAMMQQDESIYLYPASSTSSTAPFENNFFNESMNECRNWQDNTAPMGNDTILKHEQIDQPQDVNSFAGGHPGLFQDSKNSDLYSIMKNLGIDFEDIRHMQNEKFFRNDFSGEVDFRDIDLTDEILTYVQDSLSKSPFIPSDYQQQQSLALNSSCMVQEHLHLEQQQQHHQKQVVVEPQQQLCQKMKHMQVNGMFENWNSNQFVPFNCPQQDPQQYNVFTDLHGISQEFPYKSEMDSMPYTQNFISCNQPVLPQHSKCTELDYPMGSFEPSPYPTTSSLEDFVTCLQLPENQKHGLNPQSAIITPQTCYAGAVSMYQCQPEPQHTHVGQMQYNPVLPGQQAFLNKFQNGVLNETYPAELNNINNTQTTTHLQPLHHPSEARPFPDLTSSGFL
AI-2 QS modul = modulators of Vibrio harveyi AI-2 quorum sensing system. Vibrio harveyi JMH597 AI-2 luminescence/OD600 ratio, 9 h; stronger effect = lower value; strain lacks LuxN and CqsS sensors; 0 = neutral-control median. activity change, % at 7.5 µM. actives 0.4% (n = 300,000); in the data active = activity change below about -75%, passing the limit was not always enough;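 also: luminescence divided by OD600 gain over 9 h not by final OD600 alone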
SUMO Mot1 rescue = inhibitors of SUMOylation pathway: yeast Mot1-301 growth rescue; S. cerevisiae Mot1-301 growth rescue, ATP luminescence, 38.5C; percent above DMSO median, 100 means doubled; growth rescue, % at 18.8 µM; actives 1% (n = 320,000); AID 2716;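 active = every valid replicate shows activation above 250% relative to neutral control wells; inactive = the rest, any valid replicate at or below 250%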;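 also: OY570 slx delta 5 strain wells were the positive control but not used for scaling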
GRIN3A LBD mod = NR3A (human) ligand-binding domain modulation; NR3A LBD differential scanning fluorimetry, Tm shift; 0% = protein alone, 100% = glycine-bound protein; Tm shift relative to glycine control, % at 25 µM; actives 2.5% (n = 340,000); AID 1259313;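 active = melting temperature shift of at least 10% of the positive control shift, at one fixed dose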
NTR1 ag = NTR1 (human) agonism; P30989; NTR1-U2OS beta-arrestin-GFP spot imaging, agonist mode; activation, % at 20 µM; actives 0.17% (n = 330,000); AID 493036;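 active = activation at or above 40% of the spot to cytoplasm intensity ratio, with at least 20 cells analyzed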;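 also: 0% = DMSO without peptide and 100% = 100 nM NTR1 peptide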
* = called active by the depositor; · = no result given. Hits are enriched below; roughly 6.2% of the tested compounds scored in any of these assays.

SMILES	H9c2 protect	AHR act	AI-2 QS modul	SUMO Mot1 rescue	GRIN3A LBD mod	NTR1 ag
CC(CC(c1ccccc1)N1CCc2ccccc2C1)=NO (centres undefined)	-8	·	·	·	·	·
Clc1ccccc1-c1nc(-c2ccccc2)n[nH]1	-6	66*	-3	-23	-1	-1
CC(C)c1cccc(-c2ccc3c(c2)S(=O)(=O)c2cccc(C(=O)NCc4ccco4)c2C3=O)c1	16	4	·	7	-4	4
CC(=O)Nc1cccc(-c2nc3ccccc3[nH]2)c1	-2	47*	7	1	-15	-1
CC(=O)Nc1cccc(C(=O)OCC(=O)N(c2ccccc2)C2CCS(=O)(=O)C2)c1 (centres undefined)	-5	·	·	·	-1	0
c1ccc(CN2CCN(c3nc(NCc4ccco4)c4ccccc4n3)CC2)cc1	-18	0	19	4	-4	44*
CCOC(=O)c1cnn(-c2cc(C)c3ccccc3n2)c1N	-4	53*	30	·	4	4
CC(=O)c1sc(Nc2cccc3ccccc23)nc1C	9	7	32	77	-2	1
CCNC(=S)Nc1cc2oc3ccccc3c2cc1OC	11	70*	10	10	7	1
O=C(/C=C/c1cccnc1)c1ccccc1O	6	15	4	26	15*	2
CN(C)S(=O)(=O)Nc1ccc(Oc2ccccc2)cc1	-3	-4	-93*	13	0	1
COc1ccccc1NC(=O)c1cc2cc(Br)ccc2cc1O	-19	55*	16	8	32*	·
CC(C)c1ccc(NC(=O)CCNC(=O)N2CC(=O)Nc3ccccc32)cc1	1	10	5	10	0	0
O=C(Cc1ccccc1)Nc1ccc(C(=O)NCC2COc3ccccc3O2)cc1 (centres undefined)	2	0	29	2	22*	0
O=C(Nc1ccc2ncccc2c1)c1ccccc1Br	1	-1	11	5	18*	3
Cc1[nH]n(-c2ccccc2)c(=O)c1/C=N/NC(=O)c1ccc(O)cc1O	14	10	-1	0	10*	-1
Cc1occc1C(=O)Nc1cc(=O)n(C)c(=O)n1C	11	66*	15	7	1	5
CCCCCCCCCCS(=O)(=O)N/N=C/c1ccc([N+](=O)[O-])cc1	-17	0	24	19	31*	0
COc1cccc2sc(Nc3nnc(-c4ccccc4Cl)o3)nc12	0	63*	27	-6	-8	6
CC(C)CC1C(=O)N(Cc2cn(CCC3OCCCO3)nn2)CCS(=O)(=O)N1Cc1ccc(-c2ccc(Cl)nc2)cc1 (centres undefined)	26	·	·	·	·	·
CCCCCOc1ccc(NC2=CC(=O)CCC2)cc1	-4	4	-48	435	-2	1
CCOC(=O)c1ccc2nc(NC(=O)c3ccco3)sc2c1	-14	11	5	1	16*	-1
Cc1cc(C)nc(/N=C(\N)Nc2cccc([N+](=O)[O-])c2)n1	10	52*	6	-8	-1	0
Brc1ccc(-c2nn3c(-c4ccco4)nnc3s2)o1	94*	-10	10	-17	-5	-1
O=C(CNC(=O)c1ccco1)NCC(=O)OCc1ccc(Cl)cc1	6	4	·	-20	1	-5
SMILES	H9c2 protect	AHR act	AI-2 QS modul	SUMO Mot1 rescue	GRIN3A LBD mod	NTR1 ag
Cc1ccc(/C=N/N2C(=S)SC(C)(C)C2N(O)C(=O)Nc2ccc([N+](=O)[O-])cc2)cc1 (centres undefined)	-20	0	-1	-4	12*	19
O=C1COc2ccc(C(=O)COC(=O)c3nc(Cl)ccc3Cl)cc2N1	-2	·	·	·	-2	-1
O=C(/C=C/c1ccco1)NC(=S)Nc1ccccc1	0	35	-77*	-11	-3	2
COc1ccc(-c2cc3nc(C)cc(C)n3n2)cc1	-7	40	3	-5	1	-4
CCOC(=O)c1ccc(S(=O)(=O)NCC(c2ccc(N(C)C)cc2)c2c[nH]c3ccccc23)cc1 (centres undefined)	-5	10	24	-11	16*	12
CCCNC(=O)C1(C)CCN(Cc2ccc(-n3ccnc3)cc2)C1 (centres undefined)	15	·	·	·	·	·
Clc1cc(Br)ccc1NCc1cccnc1	4	6	19	156	0	1
COc1ccc(Nc2nc(-c3ccccc3)nc3ccccc23)c(OC)c1	-9	28	-6	-14	-2	12
CC(NC(=O)/C(C#N)=C/c1ccc(Cl)c([N+](=O)[O-])c1)c1ccccc1 (centres undefined)	·	1	24	-22	-7	24
CCCC(=O)Nc1nc2c(OC)ccc(OC)c2s1	-2	68*	27	-12	-1	2
Cc1cccc(NC(=O)/C=C/c2ccc(Cl)cc2)n1	-16	-7	4	26	-2	-1
CCCCN=C1NC(=O)C(CC(=O)NCCc2ccc(OC)cc2)S1 (centres undefined)	29	2	10	29	-4	0
CCCn1c(CN2CCN(C(=O)OCC)CC2)nc2cc(NC(=O)CC)ccc21	2	-1	15	2	-2	0
Cc1cc(C)c(C)c(C(=O)CSc2nnc(-c3ccc4[nH]c(C)c(C)c4c3)o2)c1C	-8	25	24	·	4	11
Cc1ccc(NS(=O)(=O)c2ccc(C(=O)NCc3ccccn3)cc2)cc1	-9	1	22	9	14*	1
COc1ccc(OC)c(NC(=O)Cc2coc3ccc(C)cc23)c1	-3	0	14	2	2	-1
CCn1cnc2cc(NC(=O)COc3ccc(C)cc3)ccc21	-13	·	·	·	-11	·
COc1cc(/C=N/NC(=O)c2cccnc2)ccc1OC(=O)c1ccco1	3	5	8	-9	-1	-1
Nc1nc(OCC2CCCCC2)c2[nH]cnc2n1	2	56*	13	1	0	4
COc1ccccc1NC(=O)c1ccccc1C(=O)O	2	1	30	1	1	1
Cc1onc(-c2ccccc2)c1C(=O)NNC(=O)c1ccccc1O	14	78*	-3	7	-4	0
Cc1cc2c(cc1S(=O)(=O)N1CCN(c3ccccc3F)CC1)OCC(=O)N2	-3	0	10	6	13*	4
CCOC(=O)c1ccc(NC(=S)NC(=O)c2nn(CC)cc2Br)cc1	-15	0	14	-6	-2	3
O=C(O)c1[nH]c2ccccc2c1C(c1cc(Br)ccc1O)c1c(C(=O)O)[nH]c2ccccc12	0	20	·	-21	11*	0
O=C(CN1C(=O)NC2(CCCC2)C1=O)N1CCN(S(=O)(=O)c2ccccc2[N+](=O)[O-])CC1	5	0	30	0	2	0

Screening data from PubChem BioAssay.
